Screening results (PubChem)
Hits are enriched below; roughly 1.7% of the tested compounds scored in any of these assays.
KCNH2 WT inh = KCNH2 (human, wildtype) channel inhibition | Q12809 | U2OS, BacMam KCNH2, thallium flux FluxOr; active compounds read low | activity change, % at 1.84 µM | actives 0.37% (n = 340,000) | AID 720551;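 active = maximum activity change below -70%; inconclusive = maximum activity change between -70% and -50%; inactive = maximum activity change above -50%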
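U2OS cells were transduced with wild-type KCNH2 virus (2.03 x 10^8 / mL) for 4 h at room temperature, then cultured overnight at 37 C. Thallium flux was read with FluxOr dye. Rate constants were normalized to DMSO controls.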
USP1 inh = USP1/UAF1 (human) deubiquitinase inhibition; recombinant USP1/UAF1, Ub-Rhodamine cleavage fluorescence; Potency, µM (top dose mostly 57.1 µM), most hits filed as inhibitors; actives 0.23% (n = 390,000); AID 743255; active = well fitted inhibition curve with a large enough effect; inconclusive = small, poorly fitted or top-dose-only effect; inactive = no such curve, though single readings can be large or run the other way; note: nearly all actives have a fitted effect of over 60% in size
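Step one: compound is pinned into 1nM USP1/UAF1 in HEPES pH 7.8 buffer with TCEP. Step two: 15 min room-temperature incubation. Step three: Ub-Rho (150nM final) starts cleavage, tracked by fluorescence over six one-minute reads.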
KCNH2 3.1 block = inhibitors of human KCNH2 3.1 potassium channel isoform | U2OS KCNH2 3.1, thallium flux FluxOr; active compounds read low | activity change, % (tested at about 1.8 µM) | actives 0.95% (n = 340,000);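 active = maximum activity change below -70%; inconclusive = maximum activity change from -70% to -50%; inactive = maximum activity change above -50%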;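 note: thallium influx rate constant from kinetic fluorescence after stimulation buffer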
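Thallium flux read-out: FluxOr dye with Red40 quencher in HBSS/HEPES, 45 min at RT. Rate constants from kinetic reads were normalized to positive and negative DMSO controls. Cells: U2OS virally expressing the 3.1 isoform.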
Giardia killer = kills Giardia lamblia; Giardia lamblia trophozoite viability; AID 540267; activity change, % at 7.66 µM, hits read low; actives 0.15% (n = 340,000); in the data active = activity change below about -80%; inconclusive = between about -30% and that limit;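 note: parasites exposed to compound for two days anaerobically before the ATP read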
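Trophozoites 100 cells/well + cpd; 48 hrs, 37 deg C, anaerobic. ATPLite 1-Step added, 15-30 min RT, luminescence read (ATP-based viability).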
FBPA coupling cs = inhibits coupling enzyme system, counter-screen for aldolase hits; coupling enzyme system counterscreen, AmpLite Red fluorescence; activity change, negative = inhibition, % at 58.2 µM, hits read low; actives 0.67% (n = 290,000); in the data active = activity change below about -30%
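Counterscreen of the coupled detection system alone, without aldolase: glyceraldehyde-3-phosphate coupling enzymes plus AmpLite Red readout. Compounds at 57.5 uM final, 10 min RT preincubation, 20 min RT reaction, fluorescence 525/598 nm.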
A number is an active result; n = inactive; u = inconclusive; x = no result shown.

SMILES	KCNH2 WT inh	USP1 inh	KCNH2 3.1 block	Giardia killer	FBPA coupling cs
COc1ccc(NC(=O)c2cccc3c2C(=O)c2ccc(-c4cnc(OC)nc4)cc2S3(=O)=O)cc1	n	n	n	n	x
O=C1CC(c2ccc(F)cc2)CC2=C1C(c1ccc([N+](=O)[O-])o1)Nc1ccccc1N2 (configuration not stated)	n	n	n	-90	n
COC(=O)c1cc(C)nc2c1C(=O)C(=O)C=C2N1CCOCC1	n	1.3µM	n	n	-79
CCc1cc2c(=O)n(Cc3ccco3)c(SCC(=O)NCC3CCCO3)nc2s1 (configuration not stated)	n	n	n	n	n
CC[n+]1c(/C=C/N(C)c2ccccc2)oc2ccc(Cl)cc21	n	n	n	n	-32.5
O=C(NCCc1ccccc1)C1CCCN(S(=O)(=O)c2cccnc2)C1 (configuration not stated)	-253.9	n	n	n	n
C/C=C/c1ccc(OCC(O)CN2CCCCC2CC)c(OC)c1 (configuration not stated)	n	n	n	n	n
CCOP(=O)(OCC)C(NC(=O)c1ccc(OC)cc1)c1ccccc1 (configuration not stated)	n	n	-96	n	n
C[C@H](N)C(=O)NCC(=O)N[C@H]1CSSC[C@@H](C(=O)O)NC(=O)[C@H](CO)NC(=O)[C@H]([C@@H](C)O)NC(=O)[C@H](Cc2ccccc2)NC(=O)[C@H]([C@@H](C)O)NC(=O)[C@H](CCCCN)NC(=O)[C@@H](Cc2c[nH]c3ccccc23)NC(=O)[C@H](Cc2ccccc2)NC(=O)[C@H](Cc2ccccc2)NC(=O)[C@H](CC(N)=O)NC(=O)[C@H](CCCCN)NC1=O	x	x	x	x	n
Cc1c2oc3c(C)ccc(C(=O)N[C@@H]4C(=O)N[C@H](C(C)C)C(=O)N5CCC[C@H]5C(=O)N(C)CC(=O)N(C)[C@@H](C(C)C)C(=O)O[C@@H]4C)c3nc-2c(C(=O)N[C@@H]2C(=O)N[C@H](C(C)C)C(=O)N3CCC[C@H]3C(=O)N(C)CC(=O)N(C)[C@@H](C(C)C)C(=O)O[C@@H]2C)c(N)c1=O	x	x	x	x	-36
CCC(=O)N(C1=C(NC(C)C)C(=O)c2ccccc2C1=O)C(C)C	n	u	n	n	-34
CCC(=O)Nc1cccc(-c2ccc(N3CCC(C)CC3)nn2)c1	n	n	n	-85	n
CCOC(=O)c1c(S(=O)(=O)NCC(=O)N(C)c2ccc(C)cc2)c(C)n(C)c1C	x	n	x	x	x
CCOC(=O)c1c(C)sc(-c2c(-c3ccc4c(c3)OCCO4)[nH]c3c2c(=O)n(C)c(=O)n3C)c1O	x	16µM	x	x	x
CC1CC=CC2C1C(=O)N(Cc1ccccc1)C2c1ccc(F)c(Br)c1 (configuration not stated)	x	x	x	n	n
CC(C)CN(C(=O)CN1CCN(c2ccc(O)cc2)CC1)c1c(N)n(CC(C)C)c(=O)[nH]c1=O	n	n	n	n	-32.0
CN(C)c1cc2c(cc1NC(=O)c1ccc(F)cc1)n(C)c(=O)n2C	x	n	x	x	x
O=C(O)c1ccc2c(c1)[C@@H]1C=CC[C@@H]1[C@H](c1ccccn1)N2	n	32µM	n	n	x
COc1cccc(NC(=O)c2cc3c(=O)n4ccccc4nc3n(CC(C)C)c2=N)c1	-73.8	n	-93.3	n	n
COc1ccc(C2(c3ccc(OC)cc3)NC(=O)N(CC(=O)Nc3ccc(OC(F)F)cc3)C2=O)cc1	-83	n	x	n	x
CCCC(=O)N(CCN1CCOCC1)c1nc2c(OC)ccc(C)c2s1	n	n	n	n	n
N=C(N)SCc1ccccn1	n	n	x	n	-80.2
CN1CCN(CCOC2Cc3ccccc3Sc3ccc(Cl)cc32)CC1 (configuration not stated)	u	n	-91.2	n	n
CCc1cc2c3c(c(=O)oc2cc1OCC(=O)OC)CCCC3	n	n	-100	n	n
O=C(c1ccccc1)N1CCN(c2cc(Cl)nc3cc(-c4cccc(Cl)c4)nn23)CC1	n	n	n	x	x
SMILES	KCNH2 WT inh	USP1 inh	KCNH2 3.1 block	Giardia killer	FBPA coupling cs
Cc1ccc(N2C(=O)CSC23C(=O)N(CC(=O)NC2CCCCC2)c2ccccc23)cc1C (configuration not stated)	x	n	x	x	x
COc1cc(/C=C/C(=O)OCC(=O)NC2CCS(=O)(=O)C2)ccc1OC(F)F (configuration not stated)	n	n	-167.2	n	x
NS(=O)(=O)c1ccc(CCNc2nccn(-c3cccc(C(F)(F)F)c3)c2=O)cc1	x	n	x	x	x
N#C/C(=C\c1ccccc1Br)C(=O)NC1CC1	n	n	-195	n	x
CN(C)CCN(Cc1ccco1)C(=O)c1oc2ccccc2c1NC(=O)COc1ccccc1	n	n	-95	n	n
Nc1ncnc2c1ncn2COC(CO)CO	x	x	x	n	x
N#Cc1ccccc1OCCCN1CCC(Cc2ccccc2)CC1	-90	n	-96	n	n
Nc1ccc(N2CCOCC2)c2nonc12	n	17.8µM	n	n	-48.3
COc1ccc(-c2cc(C(=O)O)c3ccccc3n2)c(OC)c1	n	n	n	n	n
COc1cc(-c2noc(-c3cc4cccc(C)c4oc3=O)n2)cc(OC)c1OC	x	n	x	x	x
CCOC(=O)c1cc(S(=O)(=O)NCc2ccccc2)[nH]n1	x	n	x	x	x
